This is a sample that favours compounds with a hit; in the whole collection about 5.7% have one here.
ClpP mod: qHTS Assay for Activators of ClpP; purified B. subtilis ClpP, FRET peptide cleavage, 20 min; Potency, µM (series often up to 57.5 µM), inactives show at the top dose activity change, negative = active; 340,000 compounds, 1.9% hits; AID 651965, 2013; active = well fitted falling curve with a large enough effect; inconclusive = small, poorly fitted or top-dose-only effect; inactive = no such curve, though single readings can be large or run the other way; note: potency is the fitted concentration of half-maximal effect; the source files actives as falling curves though it sought activators and does not explain the sign; nearly all actives have a fitted effect of over 65% in size
Target sequence (P80244 whole entry, looked up): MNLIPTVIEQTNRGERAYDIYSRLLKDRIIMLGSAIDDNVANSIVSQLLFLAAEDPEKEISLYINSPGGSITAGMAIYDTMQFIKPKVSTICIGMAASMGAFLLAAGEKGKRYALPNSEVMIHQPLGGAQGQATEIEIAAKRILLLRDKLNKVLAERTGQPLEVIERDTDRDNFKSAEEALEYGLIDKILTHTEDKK
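Purified B. subtilis ClpP, 10 microg/mL final in Tris/HCl pH8 with KCl, BSA, glycerol and Tween-20, cleaved an Abz/nitrotyrosine-quenched decapeptide. Fluorescence (ex 320, em 430) was read at 0 and 20 min at room temperature. Delta was normalized to 5.8 microM ADEP and DMSO/no-enzyme controls.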
DRD3 antagonist: qHTS of D3 Dopamine Receptor Antagonist: qHTS | D(3) dopamine receptor (Homo sapiens), P35462 | D3R cells, DiscoveRx beta-arrestin luminescence, antagonist mode; active compounds read low | max response, negative = inhibition, % | 360,000 compounds, 2.5% hits | AID 652054, 2013; in the data active = max response below about -50%; inconclusive = no clear call, values can overlap the other calls; note: % is set by controls: 0 for no effect and ±100 for the full control effect
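Cells expressing the human receptor were seeded at 1500 cells/well, incubated overnight at 37 degrees C in 5% CO2, then exposed to library compounds with dopamine controls for 90 minutes at 37 degrees C before luminescent detection.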
GLP1R inv ag: qHTS of GLP-1 Receptor Inverse Agonists (Inhibition Mode) | Glucagon-like peptide 1 receptor (Homo sapiens), P43220 | HEK293 GLP-1R CRE-luciferase, luminescence, 24 h; GLP-1R form is constitutively active | Potency, µM (titrated, usually from 38.3 µM), without a hit: at the highest dose activity change, negative = inhibition, actives largely listed as inhibitors | 410,000 compounds, 1.6% hits | AID 624417, 2012; note: potency is the fitted concentration of half-maximal effect; % is set by controls: 0 for no effect and ±100 for the full control effect; nearly all actives have a fitted effect of over 55% in size
Target sequence (P43220 whole entry, looked up): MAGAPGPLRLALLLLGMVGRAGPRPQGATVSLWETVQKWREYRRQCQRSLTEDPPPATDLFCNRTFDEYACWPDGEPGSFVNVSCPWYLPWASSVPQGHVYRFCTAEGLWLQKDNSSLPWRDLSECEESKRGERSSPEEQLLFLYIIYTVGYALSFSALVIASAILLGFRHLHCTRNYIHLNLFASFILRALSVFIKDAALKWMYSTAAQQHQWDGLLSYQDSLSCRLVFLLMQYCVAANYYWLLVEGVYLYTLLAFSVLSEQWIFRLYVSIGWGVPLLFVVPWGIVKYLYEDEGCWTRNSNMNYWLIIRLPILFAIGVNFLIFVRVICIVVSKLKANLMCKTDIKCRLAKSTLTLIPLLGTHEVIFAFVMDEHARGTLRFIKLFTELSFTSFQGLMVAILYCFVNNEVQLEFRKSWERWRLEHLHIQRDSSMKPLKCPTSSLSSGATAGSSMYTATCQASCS
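GLP-1R inverse agonism mode: basal reporter luminescence in engineered HEK293 cells measured after one day of compound exposure at 37 deg C, with a 12 min room-temperature detection step.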
DRD3 agonist: qHTS of D3 Dopamine Receptor Agonist: qHTS | D(3) dopamine receptor (Homo sapiens), P35462 | D3R DiscoveRx beta-arrestin cells, luminescence, 90 min | max activation, % | 410,000 compounds, 0.58% hits; in the data active = max activation above about 30%; note: 0% is about no effect
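Cells at 1500/well, incubated overnight, then treated with pinned compounds (dopamine as control) for 90 min at 37 degrees C. DiscoveRx reagent added for 30 - 60 minutes at room temperature; luminescence read.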
GLP1R cytotox: qHTS of GLP-1 Receptor Inverse Agonists: Cytotox Screen. Potency, µM (doses to about 38.3 µM), inactives show top-dose activity change, negative = inhibition, hits mostly inhibitors. AID 624418, 2012. HEK293 cAMP-luciferase reporter cells, luminescence, 24 h. 410,000 compounds, 0.13% hits;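 note: loss of luciferase light is scored as toxicity; potency is the fitted concentration of half-maximal effect; % is set by controls: 0 for no effect and ±100 for the full control effect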
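Luminescence readout: signal drop marks cytotoxicity. Plated cells grew 12 h at 37 °C, 5% CO2, received 23 nL compound for 24 h, then got luciferase reagent, read after 12 min at RT.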
GLP1R ag: qHTS of GLP-1 Receptor Agonists; 380,000 compounds, 0.007% hits; Potency, µM (series often up to 45.6 µM), for the others: at the top dose activation, hits mostly activators; HEK293 GLP-1R CRE-luciferase, luminescence, 4-6 h; cells express a hypersensitive GLP-1R form; AID 624172, 2012; Glucagon-like peptide 1 receptor (Homo sapiens), P43220; note: potency is the fitted concentration of half-maximal effect; % of control where 0% means no effect
Starred values were filed as active, the others as inactive; ? = inconclusive; · = no result given; [ ] = dose if it differs, or a comment. Unless noted, calls come from the whole dose curve; as a rule, active = well fitted curve in the direction sought with a large enough effect; inconclusive = small, poorly fitted or top-dose-only effect, or another doubt; inactive = no such curve, though single readings can be large; an effect the other way counts as inactive or inconclusive.

SMILES	ClpP mod	DRD3 antagonist	GLP1R inv ag	DRD3 agonist	GLP1R cytotox	GLP1R ag
COc1ccc(NC(=O)c2ccc(-c3nc(CSc4ccccc4)c(C)o3)cc2)c(OC)c1	-1.2%	·	15.6%	2.9	7.6%	·
CCCc1cc(=O)n2[nH]c(-c3ccco3)nc2n1	-20.3%	-13.7	19.4%	43.1*	1.0%	10.4%
COc1ccc(N2CCN(C(=O)c3c(C)oc4ncnc(N5CCCCC5)c34)CC2)cc1	-1.7%	·	11.2µM*	-15.1	-24.5%	·
C(=N\Nc1nc2ccccc2[nH]1)/c1c[nH]c2ccccc12	0.3%	30.4	?	46.6*	?	13.9%
CCN(C(=O)c1cc2c(s1)-c1ccccc1S(=O)(=O)C2)c1cc(OC)ccc1OC	0.2%	23.5	8.3%	-0.6	6.1%	8.3%
O=C(c1ccc(Br)o1)N(Cc1ccccc1)Cc1ccccc1	1.0%	18.0	10µM*	2.0	-8.7%	18.5%
C=CCNC(=O)C1CC1(c1cccc(C)c1)c1cccc(C)c1 (stereo unspecified)	·	11.1	?	5.6	-1.6%	7.8%
COc1cc(OC)cc(-c2sc3ccc(OC)cc3c2-c2ccc(O)cc2)c1	?	23.1	?	8.0	-8.0%	20.7%
Cc1nnc(SC(C)C(=O)NC2CCCc3ccccc32)n1-c1ccccc1 (stereo unspecified)	0.9%	-7.2	?	-0.7	-7.2%	-0.6%
CO[C@@H]1[C@@H](O[C@@H]2O[C@H](C)[C@@H](O[C@H]3C[C@@](C)(O)[C@@H](OC(=O)CC(C)C)[C@H](C)O3)[C@H](N(C)C)[C@H]2O)[C@@H](CC=O)C[C@@H](C)C(=O)/C=C/C2OC2C[C@@H](C)OC(=O)C[C@H]1OC(C)=O (stereo partly specified)	·	·	·	9.5	·	·
Clc1ccc(-c2ccc(/C=N/Nc3cc(N4CCOCC4)nc(N4CCOCC4)n3)o2)cc1	7.94µM*	34.0	?	7.8	111.2%	-7.2%
COc1cc(OC)c(N(C)S(=O)(=O)c2cccc(C(=O)OCC(=O)c3c[nH]c4ccccc34)c2)cc1Cl	?	13.6	?	32.8*	-2.0%[1.53 µM]	-12.8%
Cc1sc2ncnc(N3CCC(C(=O)NNC(=O)c4ccc(Cl)cc4)CC3)c2c1C	12.6µM*	14.4	?	9.1	2.3%	-10.0%
COc1ccccc1CNS(=O)(=O)CCNCCc1ccccc1	-1.5%	-73.5*	-0.2%	-33.9	-3.5%	3.2%
COC(=O)C1=CN(Cc2cccs2)C=C(C(=O)OC)C1c1cccc(O)c1	·	9.2	-6.0%	-7.0	93.4%	6.5%
Cn1c(-c2ccc(Cl)cc2)cnc1NCc1cc2c(cc1[N+](=O)[O-])OCO2	1.4%	-5.4	3.98µM*	-5.7	?	-1.8%
O=C(c1cc2c(s1)-c1ccccc1OC2)N1CCc2ccccc2C1	5.5%	-7.4	14.9%	-4.4	-14.2%	7.2%
COc1ccc(CNC(C)C2COc3ccccc3O2)c(OC)c1 (stereo unspecified)	28.2µM*	?	?	-5.6	-13.3%	21.5%
CC(C)=CCc1c(O)cc2c(=O)c3ccc(O)cc3oc2c1O	1.2%	9.0	63.7%	-10.6	-5.9%	10.8%
CC(=O)Nc1cc2nc(C)n(Cc3ccc([N+](=O)[O-])cc3)c2nc1C	-0.5%	7.6	12.1%	15.9	-15.2%	2.0%
CCC(C)NC(=O)c1[nH]c2cc(OC)ccc2c1Sc1ccc(C)cc1 (stereo unspecified)	28.2µM*	·	?	-2.1	4.2%	·
CCOC(=O)Cn1c(=O)n(CC2CCCO2)c2nc(-c3ccccc3)nc(C(N)=O)c21 (stereo unspecified)	4.5%	·	-2.6%	5.8	1.0%	6.9%
COc1ccc2c(c1)N(C[C@H](C)CN(C)C)c1ccccc1S2	-5.9%	-106.4*	?	-93.0	?	0.0%
Cc1cccc(C(=O)NC(NCCc2ccccc2)C(Cl)(Cl)Cl)c1 (stereo unspecified)	-4.5%	11.4	4.47µM*	3.5	82.9%	5.5%
Cc1cc(C)cc(NC(=O)Nc2cc(-c3ccccc3)nn2C)c1	·	6.2	8.91µM*	-1.1	-14.9%	21.7%
SMILES	ClpP mod	DRD3 antagonist	GLP1R inv ag	DRD3 agonist	GLP1R cytotox	GLP1R ag
COc1ccc(OC)c(-n2c(SCC(=O)Nc3cc(C)on3)nnc2-c2c[nH]c3ccccc23)c1	-6.4%	-51.3*	-21.7%	-5.5	-18.8%	6.0%
Cc1cc(=O)n2c3ccccc3n(CC(O)CN3CCCCC3)c2c1C#N (stereo unspecified)	28.2µM*	12.8	-0.2%	5.2	?	-0.3%
COc1cccc(C(=O)N2CCN(C3CCCCC3)CC2)c1	·	-11.8	6.4%	-11.8	-0.6%	9.9%
CCC(COC(=O)Nc1cccc(C)c1)NC(=O)OCC(C)C (stereo unspecified)	10µM*	18.2	0.0%	6.5	13.2%	3.1%
Cc1ccccc1NC1=NC(=S)N(c2ccccc2)C12CCCCC2	28.2µM*	15.5	?	0.8	?	-13.0%
COC(=O)C1CCCCN1C(=O)c1ccc2oc(Cc3ccccc3)nc2c1 (stereo unspecified)	28.2µM*	-9.0	?	-6.4	3.6%	3.5%
CC(C)CNC(=O)C1(C)CCCN1C(=O)c1cncc(Br)c1 (stereo unspecified)	-1.6%	-17.5	6.9%	-3.1	0.1%	-6.6%
CCN(Cc1ccccc1)Cc1ccc(OCc2ccccc2)cc1	0.0%	-84.1*	?	-6.0	3.3%	-2.1%
C(=Nc1ccc2ccccc2n1)c1ccccn1	4.7%	·	·	·	·	·
Cc1cc(O)ccc1-c1cc(C(=O)NCc2ccc(F)cc2)[nH]n1	-0.4%	?	-3.0%	-16.8	1.4%	10.0%
COc1ccc(CN(C)CC2CCCN(CCc3ccc(F)cc3)C2)cc1OC (stereo unspecified)	0.5%	-14.3	11.2µM*	-12.9	-19.9%	4.1%
CCCCC(c1nnnn1CCOC)N1CCN(CC)CC1 (stereo unspecified)	-0.7%	-68.0*	20.3%	-14.2	15.6%	19.2%
Cc1cc(C)c(C)c(OCCCCN(C)Cc2ccccc2)c1	1.7%	-71.2*	?	-1.6	?	-1.6%
Cc1cc(SCC(=O)c2ccc(Br)cc2)cc(C)[o+]1	-1.1%	·	·	·	·	·
Cc1ccc(NC(=O)C(C)N=C2NS(=O)(=O)c3ccccc32)cc1F (stereo unspecified)	·	-56.1*	19.7%	-27.1	2.3%	8.0%

From PubChem
